DUSP3 inh: inhibitors of human VHR1 phosphatase (DUSP3). P51452. recombinant VHR phosphatase, pNPP absorbance. inhibition, % at 13.3 µM. 290,000 compounds, 0.52% hits. AID 1654; in the data active = inhibition above about 50%
Yp Topo-I inh: Y. pestis Topo-I inhibition via cleavage products; activity, % at 10 µM; Y. pestis Topo-I cleavage product accumulation, plate reader; 360,000 compounds, 0.064% hits; AID 504884; in the data active = activity above about 50%, passing the limit was not always enough
TcdB inh: TcdB glycohydrolase inhibition | P18177 | TcdB glycohydrolase enzymatic assay, plate reader | inhibition, % at 9.99 µM | 350,000 compounds, 0.24% hits | AID 652162; in the data active = inhibition above about 10%
BioA inh: BioA (M. tuberculosis) enzyme inhibition; inhibition, % at 9.99 µM; 360,000 compounds, 0.096% hits; AID 602481; purified M. tuberculosis BioA enzyme, plate reader; in the data active = inhibition above about 40%
FadD28 FP inh: inhibitors of Mycobacterium tuberculosis FadD28 bisubstrate binding; inhibition, % at 12.5 µM; 360,000 compounds, 0.22% hits; FadD28 bisubstrate probe binding, fluorescence polarization; in the data active = inhibition above about 8.5%, passing the limit was not always enough
MazF activator: activators of E. coli MazEF toxin-antitoxin RNase; FAM/BHQ RNA-DNA oligo cleavage fluorescence, 5 h; activation, % at 20 µM; 350,000 compounds, 0.32% hits; in the data active = activation above about 50%
* = called active by the depositor; . = no result given; + = active, no number. Most compounds without a hit are left out; they make up all but 1% or so of the library.

SMILES	DUSP3 inh	Yp Topo-I inh	TcdB inh	BioA inh	FadD28 FP inh	MazF activator
O=C1Nc2ccccc2/C1=C/c1cnc(-c2ccccc2)[nH]1	-22.5	-9.0	1.6	-1.7	-1.1	98.0*
COc1cccc(NCc2cc(=O)oc3cc(-c4ccccc4)c(O)cc23)c1	21.9	-9.6	.	.	24.2*	7.0
COc1ccccc1C(=O)Nc1ccc2c(c1)OC[C@H](C)N(C(C)=O)C[C@H](C)[C@@H](OC)CN(C)C2=O	.	.	.	-0.2	.	.
CC1(C)Cc2c(sc3ncnc(N)c23)CO1	14.5	4.5	.	1.5	-3.1	0.1
C[C@@H]1CN([C@@H](C)CO)S(=O)(=O)c2ccc(-c3ccncc3)cc2O[C@@H]1CN(C)Cc1ccccc1	.	.	0.2	-0.6	.	.
Cc1ccc([N+](=O)[O-])cc1-c1ccc(/C=C(\C#N)c2[nH]nc(N)c2C#N)o1	38.7	8.2	1.6	-2.3	9.4*	-16.0
O=c1[nH]c(CSc2nnc(Cc3ccccc3)o2)nc2ccccc12	16.5	2.5	18.9*	-0.8	-0.6	-2.6
Cn1c(=O)c(C(=O)NCCc2ccc(Cl)cc2)c(O)c2ccccc21	59.1*	4.0	-0.2	0.2	1.4	0.2
Cc1cc2c(SCC(=O)Nc3cccc(O)c3)ncnc2s1	.	-5.4	-1.0	1.4	19.0*	-11.4
O=C(OCCNc1ccc(C(F)(F)F)cc1[N+](=O)[O-])c1cc2ccccc2oc1=O	13.1	1.7	0.6	.	-3.3	250.9*
Cc1cc(N/N=C/c2ccc(O)cc2O)nc(N2CCOCC2)n1	8.8	-11.6	14.6*	0.5	3.5	-4.0
COc1cccc(NC(=O)C[C@H]2CC[C@@H]3[C@@H](COc4ccc(NC(=O)C5CCCCC5)cc4C(=O)N3C)O2)c1	.	.	0.4	2.7	.	.
COCC(=O)N(C)C[C@@H]1Oc2ncc(C#Cc3ccc(F)cc3)cc2C(=O)N([C@@H](C)CO)C[C@@H]1C	.	.	1.2	-0.6	.	.
CC1(C)Cc2nc(-c3ccccc3)nc(SCC(=O)N3CCOCC3)c2CO1	38.7	-4.8	1.3	-0.9	0.5	3.6
COc1ccc(C#Cc2cnc3c(c2)C(=O)N([C@@H](C)CO)C[C@@H](C)[C@@H](CN(C)C(=O)Nc2cccc(OC)c2)O3)cc1	.	.	.	-0.3	.	.
COc1cc(O)ccc1C(=O)CCc1ccc(O)cc1	17.6	-6.9	16.7*	-0.4	-1.1	-1.3
COc1ccc(S(=O)(=O)Cc2ccc(C(=O)N3CCC4(CC3)OCCO4)o2)cc1	-10.2	5.5	.	6.4	-2.6	1.9
CCCCCNC(=O)c1ccc2c(=O)[nH]c3c(C(=O)NCC4CCCO4)sc(=S)n3c2c1 (stereo not given)	17.5	13.5	.	1.3	17.0*	1.2
Cc1c(C(=O)N/N=C/C(C)C)[nH]c2ccc([N+](=O)[O-])cc12	55.6*	-8.3	0.0	.	-2.5	10.2
Cn1c(=O)c2sccc2n2c(CCCC(=O)NCc3ccc(F)cc3)nnc12	59.7*	0.8	1.8	2.6	-1.5	6.5
Cc1ccc(S(=O)(=O)Nc2cccc3c2O[C@@H](CN(C)S(=O)(=O)c2ccc(Cl)cc2)[C@H](C)CN([C@@H](C)CO)C3=O)cc1	.	.	0.0	.	.	.
COc1ccc(CC(=O)NC2CC2)cc1OC	53.0*	-13.8	-1.6	-4.2	1.0	2.1
C[C@H]1CN([C@@H](C)CO)C(=O)c2cc(C#CC3CC3)cnc2O[C@@H]1CN(C)S(=O)(=O)c1cccc(F)c1	.	.	0.4	0.3	.	.
O=C(O)c1cccc(NN=C2c3ccccc3-c3ccccc32)c1	5.3	-7.9	1.1	.	13.3*	15.4
O=C(C[C@@H]1CC[C@@H]2[C@H](COC[C@@H](O)CN2CC2CCCC2)O1)NCc1ccc(Cl)cc1	.	.	0.2	.	.	.
SMILES	DUSP3 inh	Yp Topo-I inh	TcdB inh	BioA inh	FadD28 FP inh	MazF activator
S=C(NCCCN1CCOCC1)Nc1ccc(Nc2ccccc2)cc1	13.0	2.9	5.3	-0.1	-1.1	-1.3
Oc1ccc(/C=N/n2cc(-c3ccccc3)[nH]c2=S)cc1	30.1	-3.9	13.6*	.	2.6	12.9
Cc1cccc(OCC(=O)N/N=C\c2cn(C)c3ccccc23)c1	5.6	37.7	-0.2	0.4	41.1*	-5.2
Cc1cc(C(=O)N2CCN(Cc3ccccc3)CC2)ccc1[N+](=O)[O-]	17.9	0.7	12.0*	1.0	-1.2	-1.1
O=C(C[C@@H]1CC[C@H]2[C@@H](COC[C@H](O)CN2Cc2nccs2)O1)NCc1ccc(F)cc1	.	.	0.4	1.3	.	.
CN(CCN1CCc2ccccc2C1)Cc1nc(-c2ccc3c(c2)OCO3)no1	0.4	20.6	1.2	0.5	-2.4	-2.0
COC(=O)C1=C(c2ccc(-c3ccccc3)c(F)c2)C[C@@H]2CC[C@H]1N2C(=O)NCCO	.	22.9	1.4	-1.5	-0.6	-5.5
C/C(=N\Nc1ccc([N+](=O)[O-])cc1)c1cccc(N)c1	17.8	-23.3	15.2*	-0.1	-2.0	3.7
COc1ccc(C(=O)COC(=O)C(C)N2C(=O)C3C4CCC(C4)C3C2=O)cc1 (stereo not given)	10.2	3.6	1.2	-0.1	.	7.7
CC(C)c1ccc(NC(=O)Cn2nnc(C(=O)NCc3ccc4c(c3)OCO4)c2N)cc1	-2.2	1.9	-1.6	-3.5	-1.5	-55.2
O=C(NCC[C@H]1CC[C@H](NC(=O)C2CCC2)[C@H](CO)O1)c1cnccn1	.	.	-9.2	-2.6	.	.
O=C(Oc1ccc2ccccc2c1)C1CCC1	51.0*	4.1	1.4	-1.1	0.3	2.0
Cc1cc(NC(=O)C(C)SCC(=O)N(C)CC(=O)Nc2ccccc2C(F)(F)F)no1 (stereo not given)	.	1.0	0.6	-0.5	-0.8	2.9
COc1ccccc1C(=O)OCC#CCSc1nnc(-c2cccc3ccccc23)o1	.	51.8*	1.6	-1.5	-1.4	-3.5
Cc1noc(C)c1S(=O)(=O)N(C)C[C@H]1Oc2ccc(NC(=O)C3CC3)cc2CC(=O)N([C@H](C)CO)C[C@@H]1C	.	.	-7.2	2.3	.	.
S=c1nc(-c2ccc(Cl)cc2)[nH][nH]1	8.7	3.5	12.2*	-0.2	-1.6	10.4
CCc1cc(C(=O)c2ccc(OC)cc2)c(N)s1	13.6	0.9	2.0	4.5	1.3	3.0
CCC(CNc1cc(OC)cc2cccnc12)NC1CCCCC1 (stereo not given)	54.1*	-1.5	-1.0	.	-1.4	4.6
CCOC(=O)N1C2C=CC(C2)N1C(=O)OCC	.	4.3	0.4	-1.4	-0.1	156.7*

High-throughput results as filed in PubChem BioAssay.
